# Measurements as given in PubChem BioAssay.
# The source made the active and inactive calls. Unless noted, how the calls were made is not given here.
# Experiments:
# [1] = anti-His antibody binders, primary screen, artefact control for SMM control protein annotation, biochemical, small-molecule microarray, 635 nm fluorescence (AID 1128); conditions: anti-His Alexa647 antibody binding, higher = more signal;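 further: score merges feature fluorescence with signal-to-noise for each printed compound spot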
# [2] = tested on: Human papillomavirus type 1a E7 protein (residues 1-88); experiment: HPV1a E7 small-molecule binders, primary screen, biochemical, small-molecule microarray, residues 1-88, 635 nm (AID 1129); conditions: small-molecule microarray binding, fluorescence 635 nm; higher = more signal
# [3] = target: Focal adhesion kinase 1 (Homo sapiens) (UniProt Q05397); experiment: small-molecule microarray binders of FAK, primary screen, biochemical, 635/667 nm fluorescence, BSA, DTT (AID 1130); conditions: PTK2 binding, 635 nm fluorescence, higher = more signal;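 further: composite of spot emission at 667 nm and signal to noise over triplicate slides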
# [4] = tested on: Fibrinogen (Alexa647-labelled); experiment: fibrinogen binders on compound microarrays, profiling panel, artefact control for SMM control-protein annotation, biochemical, small-molecule microarray, 635/667 nm fluorescence (AID 1131); conditions: fibrinogen-A647 binding fluorescence, higher = more signal;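 further: z-score merges 667 nm fluorescence with per-spot signal-to-noise over triplicate slides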
# [5] = target: Follistatin (Homo sapiens) (UniProt P19883); experiment: follistatin binders on small-molecule microarrays, primary screen, biochemical, small-molecule microarray, 635/667 nm fluorescence (AID 1132); conditions: FST binding, 635 nm fluorescence, higher = more signal
# [6] = target: Fibroblast growth factor 2 (Homo sapiens) (UniProt P09038); experiment: FGF2 binders on small-molecule microarrays, primary screen, biochemical, small-molecule microarray, 635/667 nm fluorescence (AID 1133); conditions: small-molecule microarray binding, FGF2, fluorescence 635/667; higher = more signal
# [7] = mitochondrial membrane potential change in A549 cells, profiling panel, cell-based, JC-1 fluorescence, basal, 24 h, 100 nL (AID 1138); conditions: higher = more signal;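 further: A549 lung adenocarcinoma cells under basal conditions with no added stimulus; test concentration not given here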
# Lefty1 = Lefty1 binders on small-molecule microarrays, primary screen, biochemical, small-molecule microarray, 635/667 nm fluorescence (AID 1139); conditions: small-molecule microarray binding, fluorescence 635/667; higher = more signal
# [8] = tested on: wheat germ agglutinin (Triticum aestivum), Alexa647-labelled; experiment: wheat germ agglutinin binders on compound microarrays, profiling panel, artefact control for SMM control-protein annotation, biochemical, small-molecule microarray, 635/667 nm fluorescence (AID 1140); conditions: WGA-A647 binding, 635 nm fluorescence, higher = more signal;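 further: score merges 667 nm feature emission with signal to noise over triplicate slides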
# [9] = target: Luciferin 4-monooxygenase (Photinus pyralis) (UniProt P08659); experiment: firefly luciferase enzyme inhibitors, primary screen, biochemical, luminescence, purified enzyme, 2006 set (AID 1141); conditions: SteadyGlo luminescence, 30 min, higher = more signal, called active from +8 up or from −8 down;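 further: cell-free assay with purified firefly luciferase at 100 ng per well in PBS; test concentration not given here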
# [10] = tested on: Wnt5a (protein binding on small-molecule microarray); experiment: Wnt5a binders on small-molecule microarray, primary screen, biophysical, 635/667 nm fluorescence (AID 1142); conditions: 635 nm fluorescence, higher = more signal;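 further: fluorescence read at 667 nm with signal to noise per printed feature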
# [11] = cell viability in Huh7 cells, primary screen, cytotoxicity control for HCV replication inhibitor project, CellTiter-Glo luminescence, basal, 48 h (AID 1143); conditions: Huh7 HCV replicon, higher = more signal, called active from +8 up or from −8 down;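 further: Huh7 hepatoma cells carrying a hepatitis C replication reporter with no stimulus; test concentration not given here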
# [12] = P. aeruginosa biofilm formation inhibitors, primary screen, PAO1 strain, BacTiter-Glo luminescence, LB-PBS (AID 1144); conditions: 12 h, higher = more signal
# [13] = CREB reporter modulators without forskolin, primary screen, cell-based, PC12, CRE-LacZ reporter, unstimulated (AID 1145); conditions: no forskolin, luminescence, 4.5 h, higher = more signal, called active from +8 up or from −8 down
# [14] = CREB reporter modulators under forskolin, primary screen, cell-based, PC12, CRE-LacZ reporter, forskolin-stimulated (AID 1146); conditions: luminescence, 4.5 h, higher = more signal, called active from +8 up or from −8 down;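 further: PC12 cells with 6xCRE LacZ reporter stimulated by forskolin 10 µM; beta-galactosidase reporter signal reflecting CREB driven transcription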
# [15] = target: Streptavidin (Streptomyces avidinii) (UniProt P22629); experiment: streptavidin binders on small-molecule microarray, primary screen, artefact control for SMM compound annotation, biophysical, 635/667 nm fluorescence (AID 1147); conditions: streptavidin binding, higher = more signal;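 further: signal reflects streptavidin binding to arrayed compounds as a control protein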
# [16] = small-molecule binders of probe aInhba, primary screen, biochemical, small-molecule microarray, 635/667 nm fluorescence (AID 1148); conditions: higher = more signal;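 further: score merges 667nm spot fluorescence with signal-to-noise for antibody binding to printed compounds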
# Torsin-1A (Homo sapiens) [17] = target: Torsin-1A (Homo sapiens) (UniProt O14656); experiment: torsin A binders from cell lysate, primary screen, small-molecule microarray, wild-type, 635/667 nm (AID 1149); conditions: COS7 hTOR1A-WT lysate, 635 nm fluorescence, higher = more signal
# Torsin-1A (Homo sapiens) [18] = target: Torsin-1A (Homo sapiens) (UniProt O14656); experiment: small-molecule binders of mutant TOR1A in lysate, primary screen, cell lysate, small-molecule microarray, COS7 lysate, 635/667 nm fluorescence (AID 1150); conditions: COS7 hTOR1A mutant lysate, 635 nm fluorescence, higher = more signal;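 further: score pools 667 nm emission and signal to noise measuring lysate protein binding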
# [19] = tested on: Sonic hedgehog protein (Shh); experiment: small-molecule binders of Shh protein, primary screen, biochemical, small-molecule microarray, 635/667 nm fluorescence (AID 1151); conditions: small-molecule microarray binding, 635 nm fluorescence; higher = more signal;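 further: Shh protein binding to compounds spotted on small-molecule microarray slides; score combines spot fluorescence intensity with signal-to-noise across triplicate slides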
# Fibroblast growth factor 2 (Homo sapiens), sequence (P09038 whole entry, looked up): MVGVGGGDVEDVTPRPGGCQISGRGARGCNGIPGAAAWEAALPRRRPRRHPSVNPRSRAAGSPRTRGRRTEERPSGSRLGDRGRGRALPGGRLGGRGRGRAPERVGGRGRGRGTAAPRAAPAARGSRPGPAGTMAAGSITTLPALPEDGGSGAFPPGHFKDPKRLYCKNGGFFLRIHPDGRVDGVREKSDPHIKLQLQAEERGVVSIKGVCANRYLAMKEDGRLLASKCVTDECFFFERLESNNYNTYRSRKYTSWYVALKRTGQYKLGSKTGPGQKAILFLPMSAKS
# Torsin-1A (Homo sapiens), sequence (O14656 whole entry, looked up): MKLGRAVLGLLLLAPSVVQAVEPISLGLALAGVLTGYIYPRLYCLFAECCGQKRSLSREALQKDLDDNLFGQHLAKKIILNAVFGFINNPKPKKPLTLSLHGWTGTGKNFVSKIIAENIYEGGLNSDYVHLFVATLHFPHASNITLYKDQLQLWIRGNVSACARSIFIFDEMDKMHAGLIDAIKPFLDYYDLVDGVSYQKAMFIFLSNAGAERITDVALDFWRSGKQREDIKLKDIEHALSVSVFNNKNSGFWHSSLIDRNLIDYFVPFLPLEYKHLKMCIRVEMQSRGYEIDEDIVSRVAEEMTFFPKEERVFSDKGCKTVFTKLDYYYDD
# Focal adhesion kinase 1 (Homo sapiens), sequence (Q05397 whole entry, looked up): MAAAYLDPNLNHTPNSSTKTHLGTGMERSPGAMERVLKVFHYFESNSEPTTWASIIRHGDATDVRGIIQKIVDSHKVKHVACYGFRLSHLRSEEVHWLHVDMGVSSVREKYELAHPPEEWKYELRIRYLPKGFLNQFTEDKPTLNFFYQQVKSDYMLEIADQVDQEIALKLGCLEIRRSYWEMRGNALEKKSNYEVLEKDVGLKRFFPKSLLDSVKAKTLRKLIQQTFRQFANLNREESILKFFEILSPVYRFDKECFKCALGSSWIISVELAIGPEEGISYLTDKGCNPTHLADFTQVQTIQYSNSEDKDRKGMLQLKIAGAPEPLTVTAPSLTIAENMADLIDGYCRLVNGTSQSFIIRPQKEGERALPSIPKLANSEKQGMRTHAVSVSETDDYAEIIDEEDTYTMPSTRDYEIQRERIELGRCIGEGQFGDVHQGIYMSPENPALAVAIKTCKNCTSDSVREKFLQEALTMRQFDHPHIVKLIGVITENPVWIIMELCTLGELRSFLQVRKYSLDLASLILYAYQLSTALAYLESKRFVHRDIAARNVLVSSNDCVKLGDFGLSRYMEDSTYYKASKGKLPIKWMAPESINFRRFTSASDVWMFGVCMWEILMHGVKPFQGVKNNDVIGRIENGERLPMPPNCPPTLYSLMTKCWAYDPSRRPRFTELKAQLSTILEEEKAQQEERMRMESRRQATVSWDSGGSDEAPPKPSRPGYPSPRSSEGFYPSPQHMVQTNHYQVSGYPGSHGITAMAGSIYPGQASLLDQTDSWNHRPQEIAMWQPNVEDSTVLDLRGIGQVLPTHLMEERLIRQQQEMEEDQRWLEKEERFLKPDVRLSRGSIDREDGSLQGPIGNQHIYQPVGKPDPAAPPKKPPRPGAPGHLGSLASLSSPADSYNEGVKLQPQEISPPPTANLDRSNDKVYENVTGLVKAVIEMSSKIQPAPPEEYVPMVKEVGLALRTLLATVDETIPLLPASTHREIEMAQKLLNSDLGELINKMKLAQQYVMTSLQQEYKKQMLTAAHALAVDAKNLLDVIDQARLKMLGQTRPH
# Follistatin (Homo sapiens), sequence (P19883 whole entry, looked up): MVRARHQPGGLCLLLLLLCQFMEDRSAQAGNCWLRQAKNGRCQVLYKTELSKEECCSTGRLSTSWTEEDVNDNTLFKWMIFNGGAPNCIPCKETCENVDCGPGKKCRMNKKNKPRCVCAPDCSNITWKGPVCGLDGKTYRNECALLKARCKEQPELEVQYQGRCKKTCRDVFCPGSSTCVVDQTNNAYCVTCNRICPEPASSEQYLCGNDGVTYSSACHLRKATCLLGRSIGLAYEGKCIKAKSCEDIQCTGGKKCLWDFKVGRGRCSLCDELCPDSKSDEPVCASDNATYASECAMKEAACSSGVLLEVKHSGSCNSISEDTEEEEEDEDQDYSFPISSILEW
# Luciferin 4-monooxygenase (Photinus pyralis), sequence (P08659 whole entry, looked up): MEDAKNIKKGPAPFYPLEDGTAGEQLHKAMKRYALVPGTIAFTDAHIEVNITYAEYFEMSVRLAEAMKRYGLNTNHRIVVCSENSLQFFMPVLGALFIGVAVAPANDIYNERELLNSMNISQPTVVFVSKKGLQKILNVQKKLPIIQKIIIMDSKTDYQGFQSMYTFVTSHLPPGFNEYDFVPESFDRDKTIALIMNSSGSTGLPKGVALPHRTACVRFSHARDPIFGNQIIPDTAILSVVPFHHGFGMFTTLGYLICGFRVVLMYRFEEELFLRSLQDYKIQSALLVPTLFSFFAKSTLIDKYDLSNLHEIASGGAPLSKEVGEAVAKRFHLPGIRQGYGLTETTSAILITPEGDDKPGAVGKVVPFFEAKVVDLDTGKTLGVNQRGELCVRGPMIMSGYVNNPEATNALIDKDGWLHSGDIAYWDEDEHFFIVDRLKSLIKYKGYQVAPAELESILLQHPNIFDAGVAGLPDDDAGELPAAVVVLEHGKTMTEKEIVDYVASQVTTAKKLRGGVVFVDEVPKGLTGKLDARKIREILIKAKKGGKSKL
# Streptavidin (Streptomyces avidinii), sequence (P22629 whole entry, looked up): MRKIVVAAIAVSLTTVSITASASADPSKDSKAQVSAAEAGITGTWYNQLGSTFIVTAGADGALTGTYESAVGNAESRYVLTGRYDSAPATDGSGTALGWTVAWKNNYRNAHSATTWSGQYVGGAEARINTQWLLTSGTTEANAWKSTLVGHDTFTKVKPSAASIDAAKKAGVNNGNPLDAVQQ
SMILES,composite z-score [1],composite z-score [2],composite z-score [3],composite z-score [4],composite z-score [5],composite z-score [6],z-score [7],composite z-score (Lefty1),composite z-score [8],z-score [9],composite z-score [10],z-score [11],z-score [12],z-score [13],z-score [14],composite z-score [15],composite z-score [16],composite z-score (Torsin-1A (Homo sapiens) [17]),composite z-score (Torsin-1A (Homo sapiens) [18]),composite z-score [19]
COc1ccc(C(O)C2C=CC3C(=O)N(C)C(=O)C3N2N2CCCCC2)cc1OCc1ccccc1 (stereo not given),1.31,1.2,0.391,0.838,0.795,-0.444,0.0785,-0.24,0.951,-0.381 (inactive),0.0847,0.135 (inactive),-0.314 (inactive),0.433 (inactive),-0.342 (inactive),0.701,-0.0332,0.0884,0.836,-0.282
C=C(C(=O)CC[C@H](OC(=O)c1ccccc1-c1ccccc1C(=O)O)c1ccc(CO)o1)C(C)C,2.61,0.0323,0.0321,0.531,1.27,1.46,-0.528,1.04,0.0123,-1.75 (inactive),0.416,0.559 (inactive),-1.11 (inactive),0.406 (inactive),2.42 (inactive),0.194,-0.0933,0.427,0.669,1.71
NC(=O)[C@H]1[C@@H]2C(=O)O[C@@H](c3ccccc3)[C@@H](c3ccccc3)N2[C@@H](c2ccc(O)cc2)[C@]12C(=O)Nc1ccc(C#CCCO)cc12,2.14,-1.66,-0.574,-1.74,-0.458,-0.581,-1.14,-0.997,-1.4,-0.0824 (inactive),-0.183,0.134 (inactive),-0.453 (inactive),-0.258 (inactive),0.278 (inactive),-1.57,-0.0044,-1.39,0.806,0.35
Cc1ccc(N2C(=O)c3ccccc3[C@@H](C(=O)NCC(F)(F)F)[C@@H]2c2ccc(CO)cc2)nc1,-1.37,-2.06,-0.589,-1.4,-2.06,-0.59,-0.913,-3.17,-0.925,-0.642 (inactive),0.0023,-0.977 (inactive),0.00438 (inactive),0.791 (inactive),0.495 (inactive),-1.62,0.17,-1.76,-1.78,0.0716
CCC1=C2CN(Cc3ccccc3Br)[C@@H]([C@@H](O)Cc3ccccc3)C2C=CCC1 (stereo not given in full),1.23,1.13,0.172,0.455,0.651,0.209,-0.7,1.25,0.291,-0.852 (inactive),0.0361,-5.22 (inactive),-0.709 (inactive),2.12 (inactive),4.84 (inactive),0.721,-0.105,0.476,0.212,0.675
Cc1ccc(N2C(=O)c3ccccc3[C@](C)(C(=O)NCC(C)C)[C@@H]2c2ccc(CO)cc2)nc1,-1.02,-1.2,-1.04,-1.43,-0.125,-0.671,-0.393,-0.589,0.0574,0.525 (inactive),-0.116,0.985 (inactive),-0.309 (inactive),-0.0888 (inactive),-0.002 (inactive),-1.12,-0.147,-0.458,-1.26,-0.656
COCCOC(=O)N1C(=O)[C@@]2(c3cc(C#CC4=CCCCC4)ccc31)[C@H](c1ccc(O)cc1)N1[C@H](c3ccccc3)[C@H](c3ccccc3)OC(=O)[C@H]1[C@@H]2C(=O)N1CCCCCCC1,0.31,1.15,1.45,0.694,1.23,1.22,1.99,1.12,0.576,-1.72 (inactive),0.288,-3.42 (inactive),-0.307 (inactive),-1.01 (inactive),-1.09 (inactive),1.29,0.0818,0.588,0.594,1.76
COc1cc(Cc2cc3c(c(CCc4ccccc4)n2)[Si](C(C)C)(C(C)C)OC3)cc(OC)c1OC,0.151,-0.162,0.0612,-0.386,0.694,0.263,1.51,0.48,-0.14,0.874 (inactive),-0.179,-1.86 (inactive),-0.554 (inactive),-0.0989 (inactive),0.132 (inactive),0.977,-0.159,0.1,0.0658,0.553
CC(C)=C1C(=O)C(c2ccccc2)=C2CN3C(=O)N(CCc4ccccc4)C(=O)[C@]3(Cc3ccccc3)[C@H]21,1.39,-0.992,0.521,-0.358,-1.04,-0.77,1.45,-0.961,-0.112,0.451 (inactive),-0.355,-0.462 (inactive),0.105 (inactive),0.783 (inactive),0.379 (inactive),0.0686,0.128,-2.07,-1.13,-1.32
O=C1O[C@H](c2ccccc2)[C@H](c2ccccc2)N2[C@H]1[C@@H](C(=O)Nc1nc3ccccc3s1)[C@]1(C(=O)Nc3ccc(C#CC4=CCCCC4)cc31)[C@H]2c1ccccc1OCCO,0.485,1.15,0.66,0.797,0.968,1.2,-2.27,0.966,-0.17,-1.01 (inactive),0.266,-4.26 (inactive),0.331 (inactive),0.619 (inactive),-0.0292 (inactive),0.841,0.0649,0.552,0.0083,1.63
